Assays:
Conditions in all cases: concentration: 1 μM, replicates: in singlicate; n = 1
[1] = system: WNK4
[2] = system: T1, YANK1
T1 construct: gene STK32A

[3] = system: T2, YANK2
T2 construct: gene STK32B

[4] = system: T3, YANK3
T3 construct: gene STK32C

[5] = system: T4, YES
T4 construct: gene YES1

[6] = system: T5, YSK1
T5 construct: gene STK25

[7] = system: T6, YSK4
T6 construct: gene MAP3K19

[8] = system: ZAK
[9] = system: ZAP70
[10] = system: T7, p38-alpha
T7 construct: gene MAPK14
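Further: KINOMEscan kinase panel screen.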

Row | Compound | %Inh [1] | %Inh [2] | %Inh [3] | %Inh [4] | %Inh [5] | %Inh [6] | %Inh [7] | %Inh [8] | %Inh [9] | %Inh [10]
1 | O=C(CCO)NCCn1ccc2ncnc(Nc3ccc(Oc4cccc(C(F)(F)F)c4)c(Cl)c3)c21 | 0% | 0% | 0% | 0% | 0% | 0% | 0% | 0% | 0% | 0%
2 | CC(=O)Nc1n[nH]c2ncc(-c3ccccc3)cc12 [SB-548492] | 30% | 0% | 0% | 0% | 0% | 0% | 31% | 31% | 0% | 4%
3 | Nc1nc(-c2ccccn2)c(-c2ccnc3ccccc23)s1 [GW548057] | 88% | 0% | 7% | 0% | 13% | 14% | 4% | 0% | 4% | 54%
4 | CSc1ccc(NC2=C(c3ccccc3Cl)C(=O)NC2=O)cc1 [SB-342411] | 0% | 12% | 0% | 9% | 9% | 60% | 0% | 20% | 0% | 0%
5 | CCC(CC)(CC)n1cnc2c(N)ncnc21 [SKF-97620] | 23% | 18% | 12% | 9% | 0% | 0% | 31% | 0% | 29% | 3%

Source: publication PMC5540273 (PLoS ONE, 2017)
